{
  "source": "PubChem BioAssay AID1347428",
  "about": "(National Center for Advancing Translational Sciences (NCATS), 2020)",
  "note": "About 290 (0.32%) of roughly 91,000 compounds were called active. Entries that show only a call come without a potency. About 7% were inconclusive and are not listed. The call rests on the fitted dose curve; in most records, active means well fitted inhibition curve with a large enough effect; inconclusive means small, poorly fitted or top-dose-only effect; inactive means no such curve, though single readings can be large or run the other way. The sample as a whole holds a higher share of actives than the screen did. Potency means the concentration at half of the fitted maximal effect.",
  "data": [
    {"target": "Single-stranded DNA cytosine deaminase (Homo sapiens) (UniProt Q9GZX7)", "sequence (Q9GZX7 whole entry, looked up)": "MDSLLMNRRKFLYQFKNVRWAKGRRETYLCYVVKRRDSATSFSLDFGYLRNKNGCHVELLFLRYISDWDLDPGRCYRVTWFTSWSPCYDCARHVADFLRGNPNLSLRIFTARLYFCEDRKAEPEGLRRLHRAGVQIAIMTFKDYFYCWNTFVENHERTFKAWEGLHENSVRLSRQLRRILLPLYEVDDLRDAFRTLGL", "experiment": "Primary qHTS assay for inhibitors of Activation Induced Cytidine Deaminase (AID): AID signal; further: nearly all actives have a fitted effect of over 25% in size", "conditions": "AID deamination FRET fluorescence, UDG-coupled, 4 h; series mostly up to 115 µM", "values": [
      {"molecule": "Cc1nnc(SCC(=O)NCc2ccccc2Cl)c2nn(-c3ccccc3)c(C)c12", "Potency": "inactive"},
      {"molecule": "N#Cc1ccc(COC(=O)CCC(=O)c2ccccc2)cc1", "Potency": "inactive"},
      {"molecule": "CCC(=O)c1ccc(C2CCCCC2)cc1", "Potency": "inactive"},
      {"molecule": "O=C1c2ccccc2C(=Cc2ccc(Cl)cc2)c2ccccc21", "Potency": "inactive"},
      {"molecule": "COc1ccc(CC(=O)N2CC(=O)Nc3ccc(Br)cc3C2c2ccc(F)cc2)cc1OC", "note": "(stereo unspecified)", "Potency": "inactive"},
      {"molecule": "Cc1nn(C)c2c(=O)n(CC(=O)NCc3ccccc3)ccc12", "Potency": "inactive"},
      {"molecule": "COc1ccc(NC(=O)Cc2ccc3c(c2)OCCO3)cn1", "Potency": "inactive"},
      {"molecule": "O=C(Nc1c(N2CCCC2)c2ccccc2oc1=O)c1ccc(Br)o1", "Potency": "inactive"},
      {"molecule": "O=C(O)C1CCN(C(=O)Cn2ccc3c(Br)cccc32)CC1", "Potency": "inactive"},
      {"molecule": "COc1ccc(Cn2cc(C(=O)c3ccc(C)cc3)c(=O)c3cc(OC)c(OC)cc32)cc1", "Potency": "44.7 µM (active)"},
      {"molecule": "COc1cc(C2CC(=O)Nc3nc(-c4ccccc4)[nH]c(=O)c32)ccc1OCc1ccc(F)cc1", "note": "(stereo unspecified)", "Potency": "inactive"},
      {"molecule": "CC(C)c1ccc(NC(=O)CSc2nc3ncc(Cl)cc3[nH]2)cc1", "Potency": "inactive"},
      {"molecule": "CCOc1ccc(C(=O)CCC(=O)OCC(=O)c2ccc3c(c2)OCCO3)cc1", "Potency": "inactive"},
      {"molecule": "O=C(O)c1ccc(I)c(Br)c1", "Potency": "inactive"},
      {"molecule": "COc1cc(CN(C(=S)NCC(=O)NCc2ccccc2Cl)C2CCCC2)cc(OC)c1OC", "Potency": "inactive"},
      {"molecule": "CCCCNc1oc(/C=C/c2ccc(OCC)cc2)nc1C#N", "Potency": "inactive"},
      {"molecule": "Cc1ccc(OCCSc2nnc(COc3ccccc3Cl)n2C)cc1", "Potency": "inactive"},
      {"molecule": "Cc1nn(-c2ncnc3nc[nH]c23)c2c1C(c1cccc(F)c1)CC(=O)N2", "note": "(stereo unspecified)", "Potency": "inactive"},
      {"molecule": "O=C(/C=C/c1cccs1)N1CC=C(c2ccccc2)CC1", "Potency": "inactive"},
      {"molecule": "Cc1cc(NC(=O)c2ccc(F)cc2F)n(CCC#N)n1", "Potency": "inactive"},
      {"molecule": "CC(=O)N1CCC(NC(=O)c2cc(C)nc3cc(F)ccc23)CC1", "Potency": "inactive"},
      {"molecule": "COc1cccc(CN(C)S(=O)(=O)c2cnn(C)c2)c1OC", "Potency": "inactive"},
      {"molecule": "CC(C)CCNC(=S)Nc1cccc(C(F)(F)F)c1", "Potency": "inactive"},
      {"molecule": "Cc1c(Cl)cccc1NC(=O)C1CCCN(C(=O)c2cnn(-c3ccccc3)c2-n2cccc2)C1", "note": "(stereo unspecified)", "Potency": "22.4 µM (active)"},
      {"molecule": "Cc1ccc(NC(=O)CCc2nc3cc(Cl)ccc3n(CC(C)C)c2=O)cc1", "Potency": "inactive"},
      {"molecule": "COc1cc(OC)cc(-c2nc3nc(C)c(CCC(=O)Nc4ccccc4)c(C)n3n2)c1", "Potency": "inactive"},
      {"molecule": "Cc1cc(C(=O)O)c(C)n1CC(F)(F)F", "Potency": "inactive"},
      {"molecule": "CC(C)NS(=O)(=O)c1ccc(C(=O)NCC(=O)O)cc1", "Potency": "inactive"},
      {"molecule": "Cc1cccc(CC(=O)N2CC(=O)Nc3ccc(F)cc3C2c2ccccc2)c1", "note": "(stereo unspecified)", "Potency": "inactive"},
      {"molecule": "CC(=O)Oc1c(Cl)cc(Cl)cc1Sc1cc(Cl)cc(Cl)c1OC(C)=O", "Potency": "inactive"},
      {"molecule": "Cc1cc(C(=O)OCc2cccc(C#N)c2)c(C)o1", "Potency": "inactive"},
      {"molecule": "C(=C\\c1ccccc1)/CNC1CC1", "Potency": "inactive"},
      {"molecule": "O=C(N/N=C/c1ccccc1OCCOc1ccc([N+](=O)[O-])cc1)Nc1ccccc1", "Potency": "inactive"},
      {"molecule": "C(#CCN1CCCCC1)COC(c1ccccc1)c1ccccc1", "Potency": "inactive"},
      {"molecule": "O=C(Nc1ccc2nc(N3CCCC3)sc2c1)c1ccc(F)cc1", "Potency": "inactive"},
      {"molecule": "CCCCCCCCc1cnc(-c2ccc(O)cc2)nc1", "Potency": "inactive"}
    ]}
  ]
}
